Reference: PubChem BioAssay (NCI)
About 83,000 compounds went through this panel and 20% of them were active in at least one assay; those are over-represented in the sample as a whole.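 Percent growth is the endpoint: 0 to 100 indicates growth inhibition (40 means 60% inhibition), 0 means no net growth, and negative values indicate cell death.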 Activity calls are given as the source filed them.

system: ACHN renal; experiment: NCI-60 one-dose screen, 48 h (100 = growth as untreated, 0 = no growth, -100 = all killed); details: 10 µM unless noted
Experimental: Growth inhibition of the ACHN human tumor cell line is measured as a screen for anti-cancer activity. Cells are grown in 96 well plates and exposed to the test compound for 48 hours. Compounds are tested at a single concentration, which is 10^-5 M for most compounds. The reported endpoint is percent growth (GI% or GIPRCNT), where numbers from 0 - 100% represent growth inhibition, and numbers from -100% - 0 represent cell death. For example, a value of 40 represents 60% growth inhibition. A value of 0 means no net growth occurred over the course of the experiment. A value of -40 indicates 40% of cells at the beginning of the experiment died by the end of the experiment. A value of -100 means all cells are dead at the end of the experiment.
NCI-60 Human Tumor Cell Lines Screen was performed using the standard one-dose NCI protocol, which is described in more detail at https://dtp.cancer.gov/discovery_development/nci-60/default.htm.
Compounds with GIPRCNT values below 10 were considered active. Activity score was based on GIPRCNT using the following formula: […]
Score is 0 for GIPRCNT values of 100 or above, 50 for GIPRCNT values of 0, and 100 for GIPRCNT values of -100.

Row | SMILES | growth
1 | Clc1nc(Cl)c2ncn(-c3ccccc3)c2n1 | 68.6% (inactive)
2 | c1ccc(-c2nnc(Nc3nnc(-c4ccccc4)s3)s2)cc1 | 96% (inactive)
3 | Cn1[nH]cc(/C=N/C(N)=O)c1=O | 109% (inactive)
4 | Nc1nc(SCc2ccccc2Cl)c(-c2ccccc2)c(SCc2ccccc2Cl)n1 | 91.4% (inactive)
5 | CC(=O)c1nc2ccccc2n1CCn1cc(CC(N)C(=O)O)c2ccccc21 (stereo not given) | 96.9% (inactive)
6 | NCCCc1nnc(CCC(=O)c2nc3ccccc3[nH]2)o1 | 97.1% (inactive)
7 | CC[C@@H]1OC(=O)[C@H](C)[C@@H](O[C@H]2C[C@@](C)(OC)[C@@H](O)[C@H](C)O2)[C@H](C)[C@@H](O[C@@H]2O[C@H](C)C[C@H](N(C)C)[C@H]2O)[C@](C)(O)C[C@@H](C)[C@@H]2N[C@@H](COCCOC)O[C@H]([C@H]2C)[C@]1(C)O | 102% (inactive)
8 | O=Nc1ccc(O)c(=O)cc1 | 1.32% (active)
9 | Cc1nc2c(O)cccc2cc1CO | 110% (inactive)
10 | Cn1cc(-c2csc(-c3c[nH]c4ncccc34)n2)c2cc(F)cnc21 | 53.3% (inactive)
11 | C[C@@H]1CC[C@H]2[C@@H](C)C(O)O[C@@H]3O[C@]4(C)CC[C@@H]1[C@]32OO4 (stereo not given in full) | 22.1% (inactive)
12 | CCCCCCCC1(C)NC(=O)NC1=O (stereo not given) | 101% (inactive)
13 | O=C(CSc1nc2c(n1Nc1ccccc1)-c1ccccc1SC2)Nc1nc(-c2ccc(Cl)cc2)cs1 | 96.5% (inactive)
14 | CCn1c2ccccc2c2ccc(C(C)=O)cc21 | 98.1% (inactive)
15 | Cc1nn(-c2ccccc2)c2c1oc(=O)c1cc(Cl)ccc12 | 101% (inactive)
16 | COc1ccc(-n2nnc(C(=O)O)c2-c2cc(OC)c(OC)c(OC)c2)cc1 | 105% (inactive)
17 | CCC(CCC(C)C1CCC2C3CC=C4CC(O)CCC4(C)C3CCC12C)C(C)C (stereo not given) (tested in a mixture with another compound) | 88% (inactive)
18 | O=C1Cc2cc(CCn3cncn3)c(Cl)cc2N1 | 74.6% (inactive)
19 | Oc1[nH]c2ccc(Cl)cc2c1/C=c1/ccc2c(c1)N=C(c1ccc(C(F)(F)F)cc1)N=2 | 57% (inactive)
20 | CC1(C)OC(=O)C(=Cc2ccccc2Br)C(=O)O1 | 102% (inactive)

Row | SMILES | growth
21 | COc1ccc2[nH]cc(/C=C3/C(=O)Nc4ccc(Cl)cc43)c2c1 | 18.2% (inactive)
22 | CCCOc1ccc2c(c1)CC[C@@H]1[C@@H]2CC[C@@]2(C)[C@H]1CC[C@]2(C)O | 93.9% (inactive)
23 | OC(Cc1cccnc1)c1ccccc1 (stereo not given) | 101% (inactive)
24 | COc1cc([C@@H]2c3cc4c(cc3C(O[C@@H]3O[C@@H]5CO[C@@H](c6cccs6)OC5[C@H](O)[C@H]3O)C3COC(=O)[C@@H]32)OCO4)cc(OC)c1O (stereo not given in full) | -54.3% (active)
25 | c1coc([C@@H]2C[C@@H]3Cc4ccc5ccccc5c4N2O3)c1 | 107% (inactive)
26 | N#Cc1c(N)[nH]c(S)c1C#N | 93.6% (inactive)
27 | CC12CCCCC1C(C(N)=O)C(=O)O2 (stereo not given) | 112% (inactive)
28 | CC(=O)NC1(C(=O)O)CCCC1 | 105% (inactive)
29 | O=[N+]([O-])c1ccc(N/N=C\c2ccccc2[N+](=O)[O-])nc1 | 102% (inactive)
30 | O=[N+]([O-])c1ccc2c(c1)S(=O)c1cc([N+](=O)[O-])ccc1N2 | 96.7% (inactive)
31 | CCOc1cccc(C2CC(=O)Nc3cc4c(cc32)OCO4)c1 (stereo not given) | 89.7% (inactive)
32 | CC1=CC(=O)C(C(C)=Nc2ccccc2Cl)C(=O)O1 (stereo not given) | 98.1% (inactive)
33 | COc1cc(/C=C/c2nnc(-c3cc(-c4ccccc4)n[nH]3)o2)cc(OC)c1OC | 91.3% (inactive)
34 | CCCCOc1ccc(C(C)(C)c2ccc(OCCCC)cc2)cc1 | 109% (inactive)
35 | c1cnc2ccc3ncccc3c2c1 | 82.1% (inactive)
36 | C=C(C[C@@](O)(C(=O)Oc1ccccc1)C(=O)C1CCCCC1)c1ccccc1 | 112% (inactive)
37 | O=C(Nc1nc(-c2ccc(Cl)cc2)cs1)c1cc(O)c(O)c(O)c1 | 15.9% (inactive)
38 | Cc1c(C(N)=O)sc2c1c(=O)n(Cc1ccccc1)c1nnc(S(=O)(=O)CC(=O)Nc3ccc(Cl)cc3)n21 | 10.1% (inactive)
39 | COc1cccc(CCC2C(=O)CCCC2=O)c1 | 103% (inactive)
40 | CC1=NN(c2ccccc2Cl)C(=O)/C1=C\c1cn(S(=O)(=O)c2ccc(C)cc2)c2ccccc12 | 97.5% (inactive)
